Results as given in the supplement of paper PMC10849652.
Of roughly 7,900 targets only a part is listed; those with a hit were picked by preference. About 0.6% of all pairs of compound and target were hits. Unmarked numbers belong to inactive results.

compound: Cc1sc2c(c1C)C(c1ccc(Cl)cc1)=N[C@@H](CC(=O)OC(C)(C)C)c1nnc(C)n1-2; assay: log2 fold change, soluble protein after heating vs DMSO (PISA); higher = thermal stabilisation; K562 cells, 10 uM, 30 min; active = over 0.2 and 3.5 SD of the protein, either way, in both replicates (recomputed)
Outline: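 Soluble protein was defined as the supernatant after 21,000xg for 90 min. It came from K562 cells at 2×10^6 cells/mL given 10 μM compound for 30 min, heated in aliquots for 3 min across 48°C-58°C, pooled, and extracted in PBS with 0.5% NP-40 at 4°C, and was quantified by TMTpro 16plex LC-MS/MS with equalised channel sums. Thermal stability against control samples, from duplicates, is reported as log2 fold change.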

Chain of UniProt Q9NXV6 (Q9NXV6 whole entry, looked up): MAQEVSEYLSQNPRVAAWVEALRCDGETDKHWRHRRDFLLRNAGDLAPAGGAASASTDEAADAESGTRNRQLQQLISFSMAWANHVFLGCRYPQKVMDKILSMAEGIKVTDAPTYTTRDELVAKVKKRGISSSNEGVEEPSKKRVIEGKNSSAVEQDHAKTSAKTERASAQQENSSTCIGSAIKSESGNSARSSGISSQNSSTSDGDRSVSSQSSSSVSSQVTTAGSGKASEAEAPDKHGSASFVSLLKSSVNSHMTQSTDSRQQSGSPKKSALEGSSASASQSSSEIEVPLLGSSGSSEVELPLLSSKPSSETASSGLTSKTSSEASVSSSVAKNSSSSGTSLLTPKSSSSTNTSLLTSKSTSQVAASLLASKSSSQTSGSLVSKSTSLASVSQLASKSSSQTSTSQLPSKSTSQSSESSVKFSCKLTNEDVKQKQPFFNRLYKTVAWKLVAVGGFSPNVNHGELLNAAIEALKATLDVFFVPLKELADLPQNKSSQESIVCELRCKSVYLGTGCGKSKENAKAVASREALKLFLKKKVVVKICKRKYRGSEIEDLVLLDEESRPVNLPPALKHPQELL
Chain of UniProt P51790 (P51790 whole entry, looked up): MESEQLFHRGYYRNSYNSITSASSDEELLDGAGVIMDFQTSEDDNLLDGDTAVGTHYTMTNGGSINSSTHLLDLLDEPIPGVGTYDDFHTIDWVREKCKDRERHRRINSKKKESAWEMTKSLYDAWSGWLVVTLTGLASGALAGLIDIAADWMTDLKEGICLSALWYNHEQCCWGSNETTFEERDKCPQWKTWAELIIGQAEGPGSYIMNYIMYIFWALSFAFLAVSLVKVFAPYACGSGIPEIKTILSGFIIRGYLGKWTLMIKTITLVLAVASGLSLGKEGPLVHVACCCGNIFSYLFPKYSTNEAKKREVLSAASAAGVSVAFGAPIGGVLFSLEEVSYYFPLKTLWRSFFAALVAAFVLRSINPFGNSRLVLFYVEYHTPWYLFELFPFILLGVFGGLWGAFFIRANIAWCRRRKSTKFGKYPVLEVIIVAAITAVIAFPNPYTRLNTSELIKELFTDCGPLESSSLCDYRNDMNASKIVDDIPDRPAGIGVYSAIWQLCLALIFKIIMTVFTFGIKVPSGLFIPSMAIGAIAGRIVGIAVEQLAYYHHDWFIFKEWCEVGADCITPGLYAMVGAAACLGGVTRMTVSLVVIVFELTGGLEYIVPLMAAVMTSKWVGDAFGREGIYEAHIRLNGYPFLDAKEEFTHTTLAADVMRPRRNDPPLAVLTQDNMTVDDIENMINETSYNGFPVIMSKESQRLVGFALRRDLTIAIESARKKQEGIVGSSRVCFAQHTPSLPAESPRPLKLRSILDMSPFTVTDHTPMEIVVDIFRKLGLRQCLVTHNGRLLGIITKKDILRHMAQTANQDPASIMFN
Chain of UniProt O00748 (O00748 whole entry, looked up): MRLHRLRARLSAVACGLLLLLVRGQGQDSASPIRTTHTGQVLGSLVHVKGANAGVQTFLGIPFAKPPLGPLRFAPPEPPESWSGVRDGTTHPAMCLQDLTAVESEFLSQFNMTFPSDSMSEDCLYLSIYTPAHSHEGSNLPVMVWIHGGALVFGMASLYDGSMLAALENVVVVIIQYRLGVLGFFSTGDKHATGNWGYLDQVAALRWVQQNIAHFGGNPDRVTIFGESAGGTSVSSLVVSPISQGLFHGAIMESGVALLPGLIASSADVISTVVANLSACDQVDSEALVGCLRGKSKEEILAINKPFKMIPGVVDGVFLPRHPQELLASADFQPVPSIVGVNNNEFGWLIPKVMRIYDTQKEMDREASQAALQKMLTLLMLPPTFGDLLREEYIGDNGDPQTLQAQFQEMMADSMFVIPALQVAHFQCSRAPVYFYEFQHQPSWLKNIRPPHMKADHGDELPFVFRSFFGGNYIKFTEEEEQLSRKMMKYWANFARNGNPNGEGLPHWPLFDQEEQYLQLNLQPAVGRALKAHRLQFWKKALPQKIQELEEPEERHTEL
Chain of UniProt Q9P0B6 (Q9P0B6 whole entry, looked up): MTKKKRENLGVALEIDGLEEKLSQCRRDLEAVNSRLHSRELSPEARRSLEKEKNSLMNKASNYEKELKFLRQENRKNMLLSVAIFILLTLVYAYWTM
Chain of UniProt Q96KA5 (Q96KA5 whole entry, looked up): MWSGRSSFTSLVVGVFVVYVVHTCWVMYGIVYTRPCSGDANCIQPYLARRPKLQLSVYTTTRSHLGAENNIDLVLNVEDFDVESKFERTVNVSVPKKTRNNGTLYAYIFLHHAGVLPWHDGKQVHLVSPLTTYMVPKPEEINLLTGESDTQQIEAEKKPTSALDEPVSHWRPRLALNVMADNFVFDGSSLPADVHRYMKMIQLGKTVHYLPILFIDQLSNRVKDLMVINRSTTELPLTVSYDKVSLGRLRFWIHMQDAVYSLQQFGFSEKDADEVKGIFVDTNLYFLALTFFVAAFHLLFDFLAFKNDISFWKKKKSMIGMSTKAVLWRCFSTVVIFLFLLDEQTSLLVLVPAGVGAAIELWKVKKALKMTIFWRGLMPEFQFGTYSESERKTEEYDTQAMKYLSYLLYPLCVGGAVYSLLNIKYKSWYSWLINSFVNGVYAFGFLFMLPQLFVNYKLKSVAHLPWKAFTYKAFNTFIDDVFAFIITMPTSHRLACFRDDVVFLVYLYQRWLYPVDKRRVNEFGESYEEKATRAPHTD
Chain of UniProt O14757 (O14757 whole entry, looked up): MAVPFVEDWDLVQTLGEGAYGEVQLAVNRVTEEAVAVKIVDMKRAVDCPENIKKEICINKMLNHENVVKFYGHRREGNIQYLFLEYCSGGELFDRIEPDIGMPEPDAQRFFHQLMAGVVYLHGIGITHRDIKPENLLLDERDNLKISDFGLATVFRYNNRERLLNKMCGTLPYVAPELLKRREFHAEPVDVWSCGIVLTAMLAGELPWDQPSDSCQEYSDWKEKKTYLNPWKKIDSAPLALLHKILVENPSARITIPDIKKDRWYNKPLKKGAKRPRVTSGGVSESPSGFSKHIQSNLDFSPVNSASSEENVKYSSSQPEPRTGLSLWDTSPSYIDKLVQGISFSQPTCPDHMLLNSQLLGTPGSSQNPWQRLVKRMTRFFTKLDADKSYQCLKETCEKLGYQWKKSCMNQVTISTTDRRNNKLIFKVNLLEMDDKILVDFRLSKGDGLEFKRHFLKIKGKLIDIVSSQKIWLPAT
Chain of UniProt Q13286 (Q13286 whole entry, looked up): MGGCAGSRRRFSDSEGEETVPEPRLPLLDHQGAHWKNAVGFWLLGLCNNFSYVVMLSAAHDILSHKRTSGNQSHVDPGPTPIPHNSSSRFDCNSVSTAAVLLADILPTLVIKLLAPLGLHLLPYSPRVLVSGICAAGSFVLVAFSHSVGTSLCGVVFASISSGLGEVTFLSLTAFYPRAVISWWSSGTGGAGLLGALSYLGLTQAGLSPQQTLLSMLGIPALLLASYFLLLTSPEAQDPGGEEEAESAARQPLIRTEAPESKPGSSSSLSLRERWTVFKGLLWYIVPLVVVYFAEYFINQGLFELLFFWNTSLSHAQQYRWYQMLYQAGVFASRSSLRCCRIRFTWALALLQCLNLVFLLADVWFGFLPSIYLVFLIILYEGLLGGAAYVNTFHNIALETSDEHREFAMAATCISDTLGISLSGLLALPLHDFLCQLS
Chain of UniProt O75122 (O75122 whole entry, looked up): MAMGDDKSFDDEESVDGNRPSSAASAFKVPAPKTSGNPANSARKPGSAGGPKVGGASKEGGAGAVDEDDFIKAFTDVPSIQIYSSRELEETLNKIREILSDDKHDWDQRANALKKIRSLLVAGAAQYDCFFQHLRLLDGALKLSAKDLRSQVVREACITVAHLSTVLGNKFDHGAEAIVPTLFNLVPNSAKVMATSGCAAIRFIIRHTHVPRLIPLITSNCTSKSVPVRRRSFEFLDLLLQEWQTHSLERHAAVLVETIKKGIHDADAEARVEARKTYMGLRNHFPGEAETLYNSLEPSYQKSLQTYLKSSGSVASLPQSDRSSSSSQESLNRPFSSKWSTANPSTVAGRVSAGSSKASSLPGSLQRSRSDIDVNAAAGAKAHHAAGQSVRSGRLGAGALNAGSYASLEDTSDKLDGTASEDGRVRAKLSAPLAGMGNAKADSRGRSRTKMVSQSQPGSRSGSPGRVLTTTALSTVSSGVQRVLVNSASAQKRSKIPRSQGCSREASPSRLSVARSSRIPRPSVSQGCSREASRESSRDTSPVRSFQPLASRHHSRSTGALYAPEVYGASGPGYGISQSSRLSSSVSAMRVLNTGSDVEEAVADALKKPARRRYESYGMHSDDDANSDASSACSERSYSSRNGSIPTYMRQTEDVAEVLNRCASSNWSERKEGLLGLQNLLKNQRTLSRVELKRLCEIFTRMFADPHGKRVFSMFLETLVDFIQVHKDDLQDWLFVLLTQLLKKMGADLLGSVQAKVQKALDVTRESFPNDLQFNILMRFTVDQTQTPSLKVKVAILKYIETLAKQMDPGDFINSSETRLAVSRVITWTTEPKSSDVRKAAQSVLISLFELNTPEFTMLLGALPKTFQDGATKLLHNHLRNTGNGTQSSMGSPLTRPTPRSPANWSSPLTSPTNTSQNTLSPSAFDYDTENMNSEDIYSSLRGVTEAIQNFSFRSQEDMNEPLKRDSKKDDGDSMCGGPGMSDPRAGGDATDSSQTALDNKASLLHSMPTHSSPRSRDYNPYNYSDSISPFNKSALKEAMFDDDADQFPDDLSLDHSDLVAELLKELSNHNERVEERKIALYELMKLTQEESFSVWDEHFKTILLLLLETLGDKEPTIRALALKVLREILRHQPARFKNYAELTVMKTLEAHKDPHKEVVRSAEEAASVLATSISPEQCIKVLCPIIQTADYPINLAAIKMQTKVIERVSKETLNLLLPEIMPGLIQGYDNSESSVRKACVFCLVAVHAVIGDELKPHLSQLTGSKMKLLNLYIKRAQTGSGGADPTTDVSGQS
Chain of UniProt Q5JTJ3 (Q5JTJ3 whole entry, looked up): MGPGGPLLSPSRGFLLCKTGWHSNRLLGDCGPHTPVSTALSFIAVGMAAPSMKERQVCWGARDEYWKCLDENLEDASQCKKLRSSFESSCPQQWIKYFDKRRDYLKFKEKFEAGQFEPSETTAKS

In order of rising log2 fold change:
1. CLPTM1L (UniProt Q96KA5)  -0.145
2. CCDC167 (UniProt Q9P0B6)  -0.124
3. CEPT1 (UniProt Q9Y6K0)  -0.121
4. CLN3 (UniProt Q13286)  -0.119
5. CLCN3 (UniProt P51790)  -0.107
6. COA6 isoform 2 (UniProt Q5JTJ3)  -0.06
7. CHP1 (UniProt Q99653)  -0.057
8. CHAMP1 (UniProt Q96JM3)  -0.051
9. CERS2 (UniProt Q96G23)  -0.036
10. CPQ (UniProt Q9Y646)  -0.031
11. CLASP2 isoform 3 (UniProt O75122)  -0.024
12. CNOT1 (UniProt A5YKK6)  -0.017
13. COX15 (UniProt Q7KZN9)  -0.013
14. CHST11 (UniProt Q9NPF2)  0.007
15. CETN3 (UniProt O15182)  0.008
16. CDKN2AIP (UniProt Q9NXV6)  0.021
17. CHEK1 (UniProt O14757)  0.025
18. CDC42BPB (UniProt Q9Y5S2)  0.025
19. CNN3 (UniProt Q15417)  0.035
20. CLN8 (UniProt Q9UBY8)  0.043
21. CLN5 (UniProt O75503)  0.057
22. CAMK2G isoform 6 (UniProt Q13555)  0.096
23. CES2 isoform 4 (UniProt O00748)  0.118
